Laboratory results as given in PubChem BioAssay (NCATS).
Results filed as inconclusive are left out. Calls of active or inactive are those of the source. Calls come from the whole dose curve; as a rule, active = well fitted curve in the direction sought with a large enough effect; inconclusive = small, poorly fitted or top-dose-only effect, or another doubt; inactive = no such curve, though single readings can be large or run the other way.

assay: qHTS for Inhibitors of Ubiquitin-specific Protease USP2a Using CHOP2 as the Reporter: K633 Counterscreen (AID 652168); conditions: No-enzyme DiUb K48 IQF substrate fluorescence interference, kinetic; series mostly up to 57.5 µM
Description: Homeostasis of cellular proteins is maintained through a combination of synthesis and degradation. The pathway that accounts for the majority of protein degradation is the ubiquitin-proteasomal pathway. Ubiquitin (Ub) is highly conserved in all cells and the generation of a multi-Ub chain typically targets proteins for degradation by the proteasome. However, ubiquitination is highly reversible and dynamic. Deubiquitination, the reverse process, is catalyzed through the action of enzymes referred to as isopeptidases or deubiquitinating enzymes (DUBs). This group of enzymes is collectively responsible for maintaining adequate pools of free ubiquitin and regulating the ubiquitination status of cellular proteins. The class of DUBs referred to as the ubiquitin-specific proteases (USP) family functions endoproteolytically to cleave Ub chains from a wide range of protein substrates. USP2a deubiquitinates fatty acid synthase (FASN) which has recently been identified as an emerging oncology target. To identify inhibitors of USP2a a cell-free qHTS assay was employed. To determine whether the compounds interacted with the detection system alone, the effect of compounds on the substrate of assay 2.1.3 over time was determined in a 1536-well assay. A compound that modulates the fluorescence over time would be indicative of interference with the detection system. The buffer consisted of 20 mM Tris pH 8, 2 mM beta-mercaptoethanol and 0.05% Chaps, and the assay was run in black solid-bottom Greiner plates. NIH Molecular Libraries Probe Centers Network [MLPCN] NIH Chemical Genomics Center [NCGC] MLSCN Grant: MH079852 PI Name: Benjamin Nicholson, Progenra Inc, Malvern, PA
3 uL of no enzyme in assay buffer was dispensed into a 1536-well plate and then compounds were added through pinning. 1 uL of 100 nM DiUb K48-4IQF subtsrate was added before fluoresence on the ViewLux in kinetic moder (Ex 525/Em 598).

| SMILES | outcome |
| --- | --- |
| CN(Cc1nccs1)S(=O)(=O)c1ccc(Nc2nc(-c3ccccc3)cs2)cc1 | inactive |
| O=C1CCCc2cc(S(=O)(=O)Nc3cnccc3C(=O)Nc3nc(-c4ccccc4)cs3)ccc2N1 | inactive |
| N#Cc1ccc(S(=O)(=O)Nc2cnccc2C(=O)Nc2nc(-c3ccccc3)cs2)cc1 | inactive |
| CCc1ccc(S(=O)(=O)Nc2cnccc2C(=O)Nc2nc(-c3ccccc3)cs2)cc1 | inactive |
| O=C(Nc1ccc(S(=O)(=O)Nc2nccs2)cc1)c1ccc(-c2ccccc2)cc1 | inactive |
| Cc1ccc(S(=O)(=O)Nc2cnccc2C(=O)Nc2nc(-c3cnn(C)c3)cs2)cc1 | inactive |
| O=C(Nc1nc(-c2ccc(F)cc2)cs1)c1ccncc1NS(=O)(=O)c1ccccc1Cl | inactive |
| Cc1ccc(-c2cc(C(=O)NC3CCCCC3)c3ccccc3n2)cc1C | inactive |
| O=C(Nc1nc(-c2ccccc2)cs1)c1ccncc1NS(=O)(=O)c1ccc(F)cc1Cl | inactive |
| O=C(Nc1nc(-c2ccccc2)cs1)c1ccncc1NS(=O)(=O)c1ccc(F)c(F)c1 | inactive |
| Cc1ccc(S(=O)(=O)Nc2cnccc2C(=O)Nc2nc(C(=O)O)cs2)cc1 | inactive |
| COc1ccc(-c2csc(NC(=O)c3ccncc3NS(=O)(=O)c3ccc(C)cc3)n2)cc1 | inactive |
| Cc1cc(S(=O)(=O)Nc2cnccc2C(=O)Nc2nc(-c3ccccc3)cs2)c(C)o1 | inactive |
| COc1cccc(S(=O)(=O)Nc2cnccc2C(=O)Nc2nc(-c3ccccc3)cs2)c1 | inactive |
| Cc1ccc(S(=O)(=O)Nc2cnccc2C(=O)Nc2nc(-c3cc4ccccc4o3)cs2)cc1 | inactive |
| O=C(Nc1nc(-c2ccccc2)cs1)c1ccncc1NS(=O)(=O)c1ccc2c(c1)CCC2 | inactive |
| COc1ccc(S(=O)(=O)Nc2cnccc2C(=O)Nc2nc(-c3ccccc3)cs2)cc1 | inactive |
| O=C(Nc1nc(-c2ccccc2)cs1)c1ccncc1NS(=O)(=O)c1ccc(-c2ccccc2)cc1 | inactive |
| N#Cc1cnc(NS(=O)(=O)c2ccc(NC(=O)Cc3ccc(F)c(Cl)c3)cc2)s1 | inactive |
| Cc1ccc(S(=O)(=O)Nc2cnccc2C(=O)Nc2nc(-c3ccc(Oc4ccccc4)cc3)cs2)cc1 | inactive |

| SMILES | outcome |
| --- | --- |
| COc1ccccc1S(=O)(=O)Nc1cnccc1C(=O)Nc1nc(-c2ccccc2)cs1 | inactive |
| COc1ccc(C(=O)Nc2nc(-c3ccccc3)cs2)c(NS(=O)(=O)c2ccc(C)cc2)c1 | inactive |
| Nc1cccc(S(=O)(=O)Nc2cnccc2C(=O)Nc2nc(-c3ccccc3)cs2)c1 | inactive |
| O=C(Nc1ccc(S(=O)(=O)Nc2ncc(-c3ccccc3)s2)cc1)c1ccc2ccccc2c1 | inactive |
| O=S(=O)(Nc1nccs1)c1ccc(Nc2nc(-c3ccc(Cl)c(Cl)c3)cs2)cc1 | inactive |
| Cc1ccc(-c2csc(Nc3ccc(S(=O)(=O)Nc4nccs4)cc3)n2)cc1C | inactive |
| O=S(=O)(Nc1nccs1)c1ccc(Nc2nc(-c3ccc(F)cc3)cs2)cc1 | inactive |
| CC(=O)Nc1ncc(S(=O)(=O)Nc2cnccc2C(=O)Nc2nc(-c3ccccc3)cs2)s1 | inactive |
| CC(C)Cc1ccc(-c2csc(Nc3ccc(S(=O)(=O)Nc4nccs4)cc3)n2)cc1 | inactive |
| CCN(CC)C(=O)C1CCC(C(=O)Nc2ccc([S+](=O)([O-])Nc3nccs3)cc2)CC1 (stereo not given) | inactive |
| Cc1ccc(S(=O)(=O)Nc2cnccc2C(=O)Nc2nc(-c3ccc4c(c3)CCCC4)cs2)cc1 | inactive |
| O=C(Nc1nc(-c2ccccc2)cs1)c1ccncc1NS(=O)(=O)c1ccc(F)cc1 | inactive |
| O=C(Nc1nc(-c2ccccc2)cs1)c1ccncc1NS(=O)(=O)c1cccs1 | inactive |
| N#Cc1ccccc1S(=O)(=O)Nc1cnccc1C(=O)Nc1nc(-c2ccccc2)cs1 | inactive |
| O=C(Nc1nc(-c2ccccc2)cs1)c1ccncc1NS(=O)(=O)c1ccccc1Cl | inactive |
| Cc1ccc(-c2cc(C(=O)Nc3ccc(S(N)(=O)=O)cc3)c3cccc(C)c3n2)cc1C | inactive |
| Cc1ccc(S(=O)(=O)Nc2cnccc2C(=O)Nc2nc3ccccc3s2)cc1 | inactive |
| Cc1ccc(S(=O)(=O)Nc2cnccc2C(=O)Nc2nc(-c3cc(Br)cs3)cs2)cc1 | inactive |
| O=C(Nc1nc(-c2ccccc2)cs1)c1ccncc1NS(=O)(=O)c1cccc(Cl)c1 | inactive |
| CCCc1ccc(C(=O)Nc2ccc(S(=O)(=O)Nc3nccs3)cc2)cc1 | inactive |
